Compounds with a hit are over-represented: about 9.3% of the library has one in this group of screens.
FLuc modulator = counter-screen for miR-21 project: firefly luciferase inhibitors or activators. P08659. purified FLuc, Km substrates, luminescence inhibition. Potency, µM (series often up to 57.5 µM), usual class: inhibitors. 6.9% of 360,000 active. AID 588342; further: nearly all actives have a fitted effect of over 55% in size
Target sequence (P08659 whole entry, looked up): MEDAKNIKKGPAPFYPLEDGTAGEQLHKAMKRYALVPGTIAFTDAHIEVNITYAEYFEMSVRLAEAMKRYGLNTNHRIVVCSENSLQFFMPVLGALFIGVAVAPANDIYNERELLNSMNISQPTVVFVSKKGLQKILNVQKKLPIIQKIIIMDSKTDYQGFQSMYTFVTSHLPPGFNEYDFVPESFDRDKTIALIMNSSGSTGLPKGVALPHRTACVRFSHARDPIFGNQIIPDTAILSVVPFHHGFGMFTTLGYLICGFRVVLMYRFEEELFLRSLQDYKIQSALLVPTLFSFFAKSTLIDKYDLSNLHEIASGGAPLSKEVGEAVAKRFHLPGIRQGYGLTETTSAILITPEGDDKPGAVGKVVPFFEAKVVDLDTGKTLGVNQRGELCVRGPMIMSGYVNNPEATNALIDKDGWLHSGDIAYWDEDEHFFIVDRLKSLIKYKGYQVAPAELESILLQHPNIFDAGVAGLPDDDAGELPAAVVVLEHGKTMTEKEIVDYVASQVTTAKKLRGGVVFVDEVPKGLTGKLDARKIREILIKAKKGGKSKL
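Purified P. pyralis luciferase, 10 nM final, with Km-level 10 uM D-luciferin and 10 uM ATP in 50 mM Tris acetate pH 7.5, 10 mM Mg acetate, 0.01% Tween-20, 0.05% BSA; 6-point qHTS titration about 60 µM downward; luminescence read.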
SMN2 splice up = SMN2 splice variant enhancement; Potency, µM (doses to about 46.1 µM), most hits filed as activators; HEK293 SMN2-luciferase splicing reporter, luminescence, 30-36 h; 2.8% of 210,000 active; further: nearly all actives have a fitted effect of over 55% in size
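HEK293 cells carry an SMN2 […]–luciferase reporter in which exon 7 inclusion puts luciferase in frame. Cells were plated 10-12 h before compound addition, then incubated 30-36 h at 37C. ONE-Glo luminescence was read; sodium butyrate at 4.5 mM final served as control.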
Rab9 prom act = Rab9 promoter activation | 2.8% of 320,000 active | Huh7 Rab9 promoter-luciferase reporter, luminescence, 24 h | AID 485297 | Potency, µM (doses to about 9.22 µM), most hits filed as activators; further: nearly all actives have a fitted effect of over 60% in size
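Huh7 cells stably carrying a Rab9 promoter-luciferase reporter, 1500 cells per well in OP-MEM I with 10% FBS, treated with compound 24 hours at 37C. Luciferase activity read by luminescence after 10 minutes with Amplite reagent.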
ELG1 repair inh = ELG1-dependent DNA repair inhibition. HEK293T ELG1-luciferase reporter, luminescence, 16 h; DNA damage induced by 5-fluorouridine. Potency, µM (highest dose often 46.1 µM), usual class: inhibitors. 2.3% of 330,000 active; further: nearly all actives have a fitted effect of over 55% in size
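Luminescence from the luciferase reporter, measured 30 min after ONE-Glo reagent at room temperature, was the read-out. Beforehand, 2,000 cells per well were exposed for 16 hr at 37 °C to 5-fluorouridine together with compound or vehicle.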
NPC1 promoter act = NPC1 promoter activation. AID 485313. 2.4% of 320,000 active. Potency, µM (top dose mostly 9.22 µM), usual class: activators. Huh7 NPC1 promoter luciferase reporter, 24 h; further: nearly all actives have a fitted effect of over 60% in size
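In 1536-well qHTS, Huh7 cells harboring an NPC1 promoter–luciferase construct received compound for 24 h; activation was quantified by luminescence following luciferase reagent addition.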
ELG1 genotox = inducers of genotoxicity in HEK293T ELG1-luciferase cells; Potency, µM (titrated, usually from 46 µM), hits mostly activators; HEK293T ELG1-luciferase reporter, luminescence, 16 h; 1.3% of 330,000 active; AID 504466; further: nearly all actives have a fitted effect of over 60% in size
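Reporter readout depends on ELG1 protein level, which increases with genetic stress. After 16 hr compound exposure at 37 °C, luciferase activity was quantified using ONE-Glo.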
A number is an active result; 0 = inactive; ? = inconclusive; - = not tested or not shown; [ ] = dose if it differs, or a comment. The call rests on the fitted dose curve; in most records, active means well fitted curve in the direction sought with a large enough effect; inconclusive means small, poorly fitted or top-dose-only effect, or another doubt; inactive means no such curve, though single readings can be large; an effect the other way counts as inactive or inconclusive.

SMILES | FLuc modulator | SMN2 splice up | Rab9 prom act | ELG1 repair inh | NPC1 promoter act | ELG1 genotox
COc1cc(C)ccc1NC(=O)c1ccc(S(=O)(=O)N2CCOCC2)cc1 | 0 | 0 | 0 | 0 | 0 | 0
CCCCn1cnc2c(c(-c3ccccc3)c(-c3ccccc3)n2Cc2ccco2)c1=N | 0 | - | 0 | ? | 0 | 0
CCCn1nc(C(=O)N2CCc3ccccc32)c2ccccc2c1=O | 0 | - | 0 | ? | 0 | 0
CCOc1ccc(/C=N/NC(=S)Nc2c(C)cccc2C)cc1 | 0 | 0 | 0 | 18µM | 0 | 0
COc1ccccc1C(=O)Nc1ccccc1SC(=O)c1ccccc1OC | 5.36µM | - | ? | ? | ? | 11.6µM
Cc1cc(C)nc(SCc2nnc(SCC(=O)NCc3ccco3)n2-c2ccccc2)n1 | 0 | 0 | 0 | 0 | 0 | 0
CC[C@@H]1C(c2cccc(C)c2)=NN(c2ccccc2)[C@H]1C(=O)N1CCOC1=O | - | - | - | ? | - | 0
Cc1cccc(Nc2nnc(SCC(=O)c3ccc(O)cc3O)s2)c1 | 9.53µM | - | 0 | 0 | 0 | ?
Cc1ccc2nc(-c3cccc(Br)c3)cc(C(=O)NCC3CCCO3)c2c1 (centres undefined) | ? | - | 0 | ? | 0 | 0
CC(=C/c1ccccc1)/C=C1/SC(N2CCOCC2)=NC1=O | 15µM | ? | ? | ? | ? | 0
O=C(O)c1ccc2c(c1)C(=O)N(c1cccc(C(=O)/C=C/c3ccccc3)c1)C2=O | 2.7µM | - | 0 | ? | 0 | 0
O=C(Nc1nccs1)c1cc2c(s1)-c1ccccc1OC2 | 1.7µM | 10µM | 3.2µM | ? | 2µM | 8.2µM
O=C(Nc1nc(-c2cccs2)cs1)C1=COCCO1 | 12µM | 13µM | ? | ? | ? | ?
CCOC(=O)N1CCC(NC(=O)c2ccc3c(Cl)c4c(nc3c2)CCCC4)CC1 | 0 | 0 | 0 | ? | 0 | 0
O=c1[nH]c2ccccc2n1C1=CCCC1 | 0 | 0 | 0 | 0 | 0 | 0
C/C(=N\NC(=O)c1sccc1C)c1cccnc1 | 13µM | - | ? | ? | ? | ?
Cc1ccc(NC(=O)c2cc3ccccc3o2)nc1 | 1.9µM | - | 3.2µM | ? | 4µM | 0.73µM
Cc1cccc(CN2CCC(CNc3ncnc4onc(-c5ccc(Cl)cc5)c34)CC2)c1 | 0 | 0 | - | - | - | -
Cc1ccc(/C=N/Nc2nc3ccccc3[nH]2)s1 | 5.4µM | 10µM | 2.2µM | ? | 2.8µM | ?
CCN(CC)S(=O)(=O)c1ccc(Cl)c(C(=O)Nc2nnc(C)s2)c1 | 0 | 0 | 0 | 0 | 0 | 0
COc1ccc(-c2cc(C(=O)OCC(=O)c3c(N)n(C)c(=O)n(C)c3=O)c3ccccc3n2)cc1 | 7.6µM | 0 | 0 | 0 | 0 | 0
COc1ccc(COC(=O)c2cccc(S(=O)(=O)N3CCCC3)c2)cc1F | 0 | - | 0 | 0 | 0 | 0
CCCOc1cccc(-c2cc(C(=O)N/N=C/c3cccnc3)c3ccccc3n2)c1 | 7.6µM | - | 0 | 16µM | 0 | 0
Oc1c(Br)cc(Br)cc1C=Nc1ccc2[nH]ncc2c1 | 0 | - | 0 | ? | 0 | 0
COc1cc(OC)c2cc(C(=O)N/N=C/c3cccc(OC)c3O)[nH]c2c1 | ? | - | 0 | ? | 0 | ?
SMILES | FLuc modulator | SMN2 splice up | Rab9 prom act | ELG1 repair inh | NPC1 promoter act | ELG1 genotox
COC(=O)c1[nH]c2cccc(OC)c2c1NC(=O)CCN1CCC(C)CC1 | 0 | 0 | 0 | 0 | 0 | 0
COc1ccc(C2CC(c3ccccc3)=NN2c2ccc(S(N)(=O)=O)cc2)cc1 (centres undefined) | 9.53µM | - | 0 | 0 | 0 | 0
COc1cccc2cc(C(=O)N(Cc3ccccc3)CC3CCCO3)c(=O)oc12 (centres undefined) | 0 | 0 | 0 | 0 | 0 | 0
Cc1cccc(C(=O)Nc2ccc(C(=O)OCc3cc(=O)n4c(C)csc4n3)cc2)c1 | 0 | - | - | - | - | -
O=C(Nc1cccc(Cl)c1)c1cc(-c2ccccc2)on1 | 1.5µM | - | - | - | - | -
Cc1c2cnn(CC(=O)NCCCN3CCCCC3C)c(=O)c2c(C)n1Cc1ccccc1 (centres undefined) | 0 | - | 0 | 0 | 0 | 0
COc1cc(OC)cc(C(=O)N2CCN(C(=O)COc3ccc4ccccc4c3)CC2)c1 | 5.4µM | 0 | 0 | ? | 0 | 0
O=C(Oc1ccc(-c2nccc(-c3ccccn3)n2)cc1)c1cccc(C(F)(F)F)c1 | 0 | ? | 0 | ? | 0 | ?
Cc1ccc(NC(=O)c2cccs2)cc1NC(=O)c1ccco1 | ? | 0 | 0 | 0 | 0 | 0
CNC(=O)c1ccc(Nc2nnc(-c3ccc(C)c(S(=O)(=O)NCC4CCCO4)c3)c3ccccc23)cc1 (centres undefined) | ? | 0 | 0 | ? | 0 | 0
Cc1c(C(=O)OCC(=O)N2C(C)CCCC2C)oc2ccccc12 (centres undefined) | 17µM | - | ? | ? | ? | ?
Clc1ccc(-c2c[n+]3c(n2-c2ccccc2)SCC3)cc1 | 0 | 0 | 0 | 7.3µM | 0 | 0
COc1ccc(-c2csc(Nc3cccnc3)n2)cc1 | 6µM | 0 | - | - | - | -
CNc1c2c(nn1C)CCCC2 | 0 | 0 | 0 | 0 | 0 | 0
Cc1ccc(Sc2ncccc2C(=O)NCc2cc([N+](=O)[O-])ccc2O)c(C)c1 | 8.49µM | - | 3.98µM | ? | 3.98µM | ?
c1ccc2c(c1)OCC(c1nnc3sc(-c4cnccn4)nn13)O2 (centres undefined) | 0 | 0 | 0 | 0 | 0 | 0
CCOC(=O)c1ccc(NC(=O)CCc2nc(-c3ccccc3Cl)no2)cc1 | 0 | 0 | 0 | 0 | 0 | 0
CC(=O)Nc1ccc(C(=O)Nc2ccc(S(=O)(=O)N3CCOCC3)cc2)cc1 | ? | - | 0 | ? | 0 | 0
C#Cc1cccc(NC(=O)c2ccc(Cl)cc2Cl)c1 | 2.69µM | - | 1.12µM | ? | 1.78µM | 16.4µM
CC(C)c1ccc(-c2noc(SCC(=O)N3CCN(c4ccc(F)cc4)CC3)n2)cc1 | 0 | - | - | - | - | -
CCOC(=O)N1CCN(S(=O)(=O)c2cc(Br)cnc2N)CC1 | 0 | 0 | 0 | 0 | 0 | 0
O=C(Nc1ccccc1)C(=O)c1c[nH]c2ccccc12 | 1.69µM | - | 1.78µM | ? | 3.55µM | 0.92µM
CC(C)N=C1NN=C(c2ccc(F)cc2)CS1 | 9.5µM | 14µM | 0.5µM | ? | 0.56µM | 0
Cc1cccc(NC(=O)c2cc(-c3cc(C)c(C)cc3O)n[nH]2)c1 | ? | - | 0.56µM | ? | 0.89µM | ?
O=C1c2ccccc2C(=O)N1CCN1CCc2ccccc21 | 13.5µM | 0 | ? | ? | ? | ?
COc1ccc(/C(=N\Nc2ccccc2C(=O)O)c2ccccc2)cc1 | 9.5µM | 0 | 0 | ? | 0 | 0
Cc1cc(Nc2ccc(Br)cc2)nc(-c2ccccc2O)n1 | ? | - | 0 | 0 | 0 | 0
O=C(Nc1ccc(F)cc1)c1cc2ccccc2o1 | 6.7µM | - | 3.2µM | ? | 3.5µM | 0
CCN(CC)S(=O)(=O)c1ccc(C(=O)Nc2ccc(C(F)(F)F)n(C)c2=O)cc1 | 0 | - | 0 | 0 | 0 | 0

High-throughput results: PubChem BioAssay, National Center for Advancing Translational Sciences (NCATS)
